HEK cytotox: kills HEK 293 cells; actives 6.6% (n = 94,000); Potency, µM (doses to about 115 µM), inactives show at the top dose activity change, negative = cytotoxicity, hits mostly inhibitors; HEK 293 viability, ATP luminescence (CellTiter-Glo), 48-72 h; also: nearly all actives have a fitted effect of over 60% in size
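qHTS cytotoxicity; HEK 293, 250 cells/well; compound pinned; 48 or 72 hr, 37 degree Celsius, 5% CO2, 95% humidity; CellTiter-Glo, 10 min RT; luminescence (ATP).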
NPR1 antag: human Npr1 receptor antagonism; actives 1.6% (n = 76,000); HEK293 hNpr1 GloSensor cGMP, ANP-stimulated luminescence; AID 1347048; Potency, µM (series often up to 46.3 µM), inactives show at the highest dose activity change, negative = inhibition, usual class: inhibitors; calls by dose curve; also: nearly all actives have a fitted effect of over 60% in size
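HEK293 cells stably expressing human Npr1 and cGMP GloSensor pGS-40F, loaded 2 h with 2% GloSensor reagent, given compound 30 min at room temperature. Luminescence read before and 20 min after 0.1 nM hNppA.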
Luciferase inh: Photinus pyralis luciferase inhibition | purified P. pyralis luciferase, luminescence, biochemical | Potency, µM (titrated, usually from 115 µM), actives largely listed as inhibitors | actives 2.5% (n = 76,000); also: nearly all actives have a fitted effect of over 65% in size
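Purified P. pyralis luciferase (10nM final) in 50mM Tris acetate pH 7.5, 10mM Mg acetate, 0.01% Tween-20, 0.05% BSA with 10uM D-luciferin and 10uM ATP. Compounds titrated qHTS. Luminescence imaged on CCD.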
3T3 cytotox: NIH 3T3 cell cytotoxicity; NIH 3T3 viability, CellTiter-Glo ATP luminescence, 48-72 h; Potency, µM (highest dose often 96.7 µM), inactives show at the highest dose activity change, negative = cytotoxicity, actives largely listed as inhibitors; actives 4.3% (n = 94,000); AID 1345082; also: nearly all actives have a fitted effect of over 55% in size
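Mouse fibroblast NIH 3T3 cells, 400 per well, received compound via pintool and were incubated for 48 or 72 hr prior to CellTiter-Glo ATP luminescence measurement.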
GPT2 inh: inhibitors of human GPT2 alanine aminotransferase; Potency, µM (doses to about 57.7 µM), for inactives: top-dose activity change, negative = inhibition, usual class: inhibitors; actives 0.25% (n = 100,000); Recombinant GPT2, coupled pyruvate oxidase/HRP Amplex Red fluorescence; Q8TD30; AID 1671188; also: nearly all actives have a fitted effect of over 60% in size
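GPT2 10ng/uL, a-KG 250uM, L-Ala 2mM, HEPES pH7.5 + 0.0001% Tween; 30 min RT. Then Amplex mix (PO/HRP/ThPP), 30 min RT dark, fluorescence. AOA 50uM used as positive control.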
Starred values were filed as active, the others as inactive; i = inactive; ? = inconclusive; nt = no result shown; [ ] = remark or other dose. Rows were chosen to be rich in hits. Some 10% of all compounds tested hit in one or more screens of this group. Unless noted, calls follow the shape of the dose curve; as a rule, active = well fitted curve in the direction sought with a large enough effect; inconclusive = small, poorly fitted or top-dose-only effect, or another doubt; inactive = no such curve, though single readings can be large; an effect the other way counts as inactive or inconclusive. % is scaled to controls: 0 for no effect and ±100 for the full control effect; potency is read from the fitted curve at half-maximal effect.

SMILES	HEK cytotox	NPR1 antag	Luciferase inh	3T3 cytotox	GPT2 inh
CCc1nc2c(c(-c3ccc(Cl)cc3)n1)CN(Cc1ccc(OC)cc1)CC2	?	2%	i	35µM*	i
Cc1cccc(N2CCN(C(=O)CCc3conc3-c3ccccc3)CC2)c1C	45µM*	-6%	i	?	-14%
COc1ccc2cc(C3CN(CCC(=O)NC(C)(C)C)CCO3)ccc2c1 (centres undefined)	45µM*	?	?	?	i[11.5 µM]
O=C1NC2(CCN(Cc3ccsc3)C2)Oc2ccccc21 (centres undefined)	-29%[172 µM]	15%[70.6 µM]	i	-27%[138 µM]	i
COc1ccnc(N2CC[C@H](c3nnc(-c4ccc(C)cc4)o3)C2)n1	100µM*	-3%[70.6 µM]	?	?	-2%[88.5 µM]
Cc1cc(C(=O)N2CCC(N3C[C@H](Oc4ccccc4)[C@@H]3c3ccncc3)CC2)n(C)n1	?	nt	nt	-15%	i
Cc1ccc(N2C(=S)N[C@H]3[C@@H](O)[C@H](O)C[C@@H](C(=O)N4CCCCC4)[C@H]32)cc1	i	3%[70.6 µM]	16µM*	i	-17%[88.5 µM]
COc1ccc(Nc2ccc3c(n2)CN(Cc2ccc(C(F)(F)F)cc2)C(=O)CO3)cn1	?	-22%	i	?	-9%
Cc1cc(Cl)ccc1S(=O)(=O)N1CCC(Oc2ccc(C(N)=O)cn2)CC1	25µM*	?	i	?	-8%
O=C(Nc1cc(-c2cccnc2)nn1-c1ccccc1)c1ccc(Cl)nc1	-27%	nt	nt	?	-5%
O=C1CC2(CCN(C(=O)C3CCCN(C(=O)Nc4ccc(Cl)cc4)C3)CC2)Oc2ccccc2N1 (centres undefined)	22µM*	nt	nt	?	-14%
COc1ccc(-c2ccc3ncc(Nc4cc(F)ccc4OC)n3n2)cn1	?	-7%[70.6 µM]	i	-11%[138 µM]	?
O=C(NCCN1CCCC1)c1cnc2c(c1)N(C(=O)Cc1cccc(C(F)(F)F)c1)CCC2	-6%	6%	i	?	-2%
O=C(Nc1cnc(-c2ccc(Cl)cc2)nc1)c1ccc(F)c(F)c1	-22%	-10%	?	-17%	i
O=C(O)c1ccc(CN2CC(COc3ccccc3)C3(C2)CN(c2ccccc2)C3)cc1 (centres undefined)	?	-22%[70.6 µM]	i	-22%[138 µM]	-12%[88.5 µM]
Cc1cc(C)nc(N2CC3(COCC(=O)N(Cc4cccc(OC(F)(F)F)c4)C3)C2)n1	?	8%[70.6 µM]	i	-7%[138 µM]	-14%[88.5 µM]
CCOc1ccc(CC(=O)N2CCN(c3cc(-c4cccs4)[nH]n3)CC2)cc1OCC	45µM*	-1%	i	28µM*	i
COCCNC(=O)CC(c1ccc(Cl)cc1)c1c[nH]c2ccc([N+](=O)[O-])cc12 (centres undefined)	40µM*	?	i	?	i
O=C1NC(=NC2CCCC2)C2(CCN(CC3CCCCC3)C2)N1c1cc(F)cc(F)c1 (centres undefined)	35µM*	nt	nt	?	i
COc1ccccc1-c1ccc2ncc(Nc3ccnc(N4CCOCC4)c3)n2n1	?	-24%[70.6 µM]	i	?	i
Cc1ccc(NC(=O)N2CCN(c3nnnn3-c3cccc(C(F)(F)F)c3)CC2)cc1F	?	nt	nt	?	1%
COc1ccc(F)c(CN2CCCC3(CCN(C(=O)C4CCCC4)C3)C2)c1 (centres undefined)	?	-11%	i	?	3%
Cc1nn2c(c1-c1cccnc1N1CCOCC1)N(C(=O)COc1ccccc1)CCC2	1%[172 µM]	2%[70.6 µM]	i	100µM*	-5%[88.5 µM]
Fc1ccccc1CN1CCCN(Cc2cn(-c3ccccc3)nn2)CC1	-21%	-2%	i	-26%	3%
COc1ccc(CCC(=O)Nc2nc3ccc(Cl)cc3s2)cc1OC	nt	nt	nt	nt	i
SMILES	HEK cytotox	NPR1 antag	Luciferase inh	3T3 cytotox	GPT2 inh
c1cc(-c2cc3c(ccn3Cc3ccncc3)c(N3CCOCC3)n2)c2cc[nH]c2c1	32µM*	-16%[70.6 µM]	i	35µM*	-22%[88.5 µM]
CCN1CCN(CCNC(=O)C23CCCC=C2N(Cc2ccccc2)C(=O)CC3)CC1 (centres undefined)	-17%	nt	nt	-29%	i
CC(C)CNC(=O)c1coc(COc2ccc3c(c2)C(c2ccccc2)N(C(=O)C(C)C)CC3)n1 (centres undefined)	?	-16%	i	40µM*	-9%
Cc1cccc2c(C3CCN(S(=O)(=O)c4cc(F)c(F)cc4Cl)CC3)c[nH]c12	?	-1%	i	32µM*	-12%
Cc1ccc2c(n1)OC(COc1ccccc1)CN(Cc1cccc(F)c1)C2=O (centres undefined)	?	nt	nt	?	-17%[27.3 µM]
O=C(NCc1ccccc1F)c1ccc2nc(-c3ccccn3)oc2c1	71µM*	nt	nt	?	-3%[88.5 µM]
CCCC[S+](=O)([O-])N1C[C@@H](C(=O)OCC)[C@@H]2Oc3cc(OC)ccc3[C@@H]21	?	nt	nt	-36%	nt
Cc1ccccc1-c1[nH]nc2ncc(-c3ccccc3F)nc12	50µM*	-26%[70.6 µM]	i	?	-24%[88.5 µM]
O=C(COc1ccccc1)Nc1ccc([C@@H](O)[C@H]2COCC(=O)N2Cc2ccc(F)cc2)cc1	?	-5%	i	-18%	i
CC(=O)N1CCCN(c2ncnc3c2CN(c2cccc(C)c2)C(=O)CN3C)CC1	i	nt	nt	-8%	i
CN(C)CCN1CCCN(C(=O)CCc2ccccc2)c2ccccc21	?	1%	i	-17%	-7%
O=C(NC1CCCCC1)O[C@@H]1CO[C@H]2[C@@H]1OC[C@@H]2n1nnnc1Sc1ccccc1	100µM*	-11%[70.6 µM]	i	?	5%[88.5 µM]
CCOC(=O)CN(C1CCCC1)[C@@H]1C[C@@H]2CO[C@H](C(C)C)C[C@@H]2C1	-16%	nt	nt	?	nt
CN1C(=O)C2(CCN(C(=O)c3cccc(Br)c3)C2)c2ccccc21 (centres undefined)	35µM*	-15%	i	?	i
CCCCCNC(=O)C1CCCN1c1nccc(Nc2ccc(C)cc2)n1 (centres undefined)	?	nt	nt	?	i
COc1ccc(C(=O)NC2CCN(c3ccnc4ccnn34)CC2)cc1	-12%	nt	nt	-13%	5%
CCC1c2nccn2CCCN1C(=O)COc1ccc(F)cc1 (centres undefined)	5%	-2%	i	-6%	i
CC(C)C[C@@H]1N[C@H](C(=O)NCc2ccc(C#N)cc2)Cc2c[nH]c3cccc1c23	56µM*	-11%[70.6 µM]	i	25µM*	-17%[88.5 µM]
O=C(NCc1ccc(F)cc1)c1csc(N2CCN(c3ccccc3F)CC2)n1	-6%	-6%	i	-13%	4%

Source: PubChem
